Structures can show the parent of a compound that is named as a salt.

The subject of this experiment is MOLM14. Kind of experiment: cell viability relative to vehicle control; higher = less cytotoxic. To be noted: 10 µM; SRSF2 genotype: SRSF2 wt/wt. An outline of the steps:
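Mutant clones made by CRISPR editing and their isogenic wild-type counterparts, from four leukaemia lines, were exposed to a single 10 µM dose of each library compound for 48 h. The supernatant was then removed and CellTiter-Glo luminescence was read. Viability was reported as percent of the on-plate vehicle control.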
With `NC(=O)[C@@H](CCC(F)(F)F)N(Cc1ccc(-c2ncon2)cc1F)S(=O)(=O)c1ccc(Cl)cc1`, the cell viability (in general, a read-out of living cells in per cent, often relative to untreated cells) was determined as 97.9%.

On to `COc1c/c(=C2\C=c3ccccc3=N2)[nH]/c1=C\c1[nH]c(C)cc1C` [Obatoclax mesylate (GX15-070)], for which the cell viability turned out to be 7.58%.

For `O=C(O)CC(C(=O)O)n1c(O)c(C2=c3cc(Br)ccc3=NC2=O)sc1=S` (stereo not given), the cell viability was 89.4%.

Consider `COc1cc(NS(=O)(=O)c2ccc(N)cc2)nc(OC)n1` [Sulphadimethoxine], for which the cell viability was 91.5%.

Turning to `NC(=O)[C@@H]1CCCN1C(=O)[C@H](Cc1c[nH]cn1)NC(=O)[C@@H]1CCC(=O)N1` [Protirelin], the cell viability was 100%.

Take `COC(=O)c1cc(OC)c(O)c(OC)c1` [Methyl syringate]: the cell viability turned out to be 92.3%.

For the compound `N=c1ccn2c(n1)O[C@H]1[C@H](O)[C@@H](CO)O[C@H]12` [Cyclocytidine HCl], the cell viability was 2.48%.

As to `O=P(O)(O)C(O)(Cc1cccnc1)P(=O)(O)O` [Risedronate sodium], the cell viability was 101%.

As to `CN(C)CCOc1ccc(-c2nc(-c3ccncc3)c(-c3ccc4c(c3)CC/C4=N\O)[nH]2)cc1`, the cell viability was determined as 49.3%.

`COC(=O)C1=C(C)NC(C)=C(C(=O)OCCN2CCN(C(c3ccccc3)c3ccccc3)CC2)C1c1cccc([N+](=O)[O-])c1` (stereo not given) [Manidipine (Manyper)]: the cell viability was found to be 64.2%.

As for `COC1CCN(C(=O)c2cc(Cc3n[nH]c(=O)c4ccccc34)ccc2F)CC1`, the cell viability came out at 34.7%.

As for `C=C1C[C@@]23CC[C@H]4[C@@](C)(CCC[C@@]4(C)C(=O)O[C@@H]4O[C@H](CO)[C@@H](O)[C@H](O)[C@H]4O)[C@@H]2CC[C@]1(O[C@@H]1O[C@H](CO)[C@@H](O)[C@H](O)[C@H]1O[C@@H]1O[C@H](CO)[C@@H](O)[C@H](O)[C@H]1O)C3` [Stevioside], the cell viability is 112%.

On to `Cc1cc(=O)oc2ccc(O)cc12` [6-Hydroxy-4-methylcoumarin], for which the cell viability turned out to be 103%.

Turning to `COC1C(O)C(O)C(O)C(O)C1O` (stereo not given) [Sequoyitol], the cell viability came out at 109%.

Take `CC1(C)O[C@@H]2C[C@H]3[C@@H]4CCC5=CC(=O)C=C[C@]5(C)[C@@]4(F)[C@@H](O)C[C@]3(C)[C@]2(C(=O)CO)O1` [Triamcinolone Acetonide]: the cell viability stood at 95.3%.

With `COc1ccc(C(C)=O)c(O)c1` [Paeonol (Peonol)], the cell viability was found to be 102%.

For `COc1cccc(/C=N/N(C(=O)C(F)(F)F)c2ccc(C)cc2C)c1`, the cell viability came to 105%.

As to `C=C1C(=O)[C@]23[C@H](O)[C@H]1CC[C@H]2[C@@]12CO[C@]3(O)[C@@H](O)[C@@H]1C(C)(C)CC[C@@H]2O` [Oridonin (Isodonol)], the cell viability is 3.32%.

On to `CN(CCOc1ccc(CC2SC(=O)NC2=O)cc1)c1ccccn1` (stereo not given) [Rosiglitazone maleate], for which the cell viability was 103%.

Take `CC(C)C[C@@H]1NC(=O)[C@@H](C(C)C)NC(=O)[C@@H]2CCCN2C(=O)[C@@H](CC(=O)O)NC(=O)[C@@H](Cc2c[nH]c3ccccc23)NC1=O`: the cell viability is 101%.

Turning to `Cc1cc(Nc2ncc3c(n2)N(C)C(=O)N(c2cc(NC(=O)c4cccc(C(F)(F)F)c4)ccc2C)C3)n(C)n1` [Pluripotin (SC1)], the cell viability was 7.23%.

On to `C[C@]12C=CC(=O)C=C1CC[C@H]1[C@@H]3C[C@@H](O)[C@](O)(C(=O)CO)[C@@]3(C)C[C@H](O)[C@@]12F` [Triamcinolone (Aristocort)], for which the cell viability was 98.3%.

With `O=C(O)CCC(=O)O` [Succinic acid], the cell viability came to 93.6%.

Turning to `CCOP(=O)(OCC)C(=Cc1cc(C(C)(C)C)c(O)c(C(C)(C)C)c1)P(=O)(OCC)OCC`, the cell viability came out at 71.6%.

`O=C(/C=C/C=C/c1ccc2c(c1)OCO2)N1CCCCC1` [Piperine (1-Piperoylpiperidine)]: the cell viability turned out to be 100%.

As to `Cc1cc(=O)n(-c2ccccc2)n1C` [Antipyrine], the cell viability was 87.4%.

For `CC(=O)OC(CC(C)C1=C2CC(O)C3C4(C)CCC(=O)C(C)(C)C4CCC3(C)C2(C)CC1)C1OC1(C)C` (stereo not given) [Alisol B Acetate], the cell viability turned out to be 87.8%.

`CC(=O)Nc1ccccc1` [Acetanilide (Antifebrin)]: the cell viability turned out to be 101%.

Turning to `CCS(=O)(=O)N1CC(CC#N)(n2cc(-c3ncnc4[nH]ccc34)cn2)C1`, the cell viability is 109%.

In the case of `O=C(O)[C@H]1O[C@@H](Oc2cc3oc(-c4ccc(O)cc4)cc(=O)c3c(O)c2O)[C@H](O)[C@@H](O)[C@@H]1O` [Scutellarin], the cell viability was determined as 105%.

Turning to `Cc1cc(S(=O)(=O)O)c2c(C)ccc(C(C)C)cc1-2` [Sodium gualenate], the cell viability amounted to 104%.

With `O=C(Nc1ccc(OC(F)(F)Cl)cc1)c1cnc(N2CC[C@@H](O)C2)c(-c2cc[nH]n2)c1` [Asciminib (ABL001)], the cell viability stood at 87.7%.

For the compound `Nc1[nH]c(=O)ncc1Br` [5-Bromocytosine], the cell viability amounted to 105%.

Regarding `CC[C@H](C)C(=O)O[C@H]1C[C@@H](C)C=C2C=C[C@H](C)[C@H](CC[C@@H]3C[C@@H](O)CC(=O)O3)[C@H]21` [Lovastatin (Mevacor)], the cell viability worked out at 100%.

`CO/N=C(\C(=O)N[C@@H]1C(=O)N2C(C(=O)[O-])=C(C[N+]3(C)CCCC3)CS[C@H]12)c1csc(N)n1` [Cefepime Dihydrochloride Monohydrate]: the cell viability turned out to be 107%.

Take `CC(=O)OC(C)C(C)C(=O)OCC12C3CC(C)(C)[C@H](O[C@@H]1C[C@]1(C)C3=CCC3C4(C)CCC(O[C@@H]5O[C@H](C(=O)O)[C@@H](O[C@H]6O[C@H](CO)[C@@H](O)[C@H](O)[C@H]6O)[C@H](O)[C@H]5O[C@@H]5OC[C@@H](O)[C@H](O)[C@H]5O)[C@](C)(CO)C4CCC31C)C2O` (stereo not given in full) [Sodium Aescinate]: the cell viability turned out to be 92.3%.

`C[C@H]1C[C@H]2[C@@H]3C[C@H](F)C4=CC(=O)C=C[C@]4(C)[C@@]3(F)[C@@H](O)C[C@]2(C)[C@@]1(O)C(=O)CO` [Diflorasone]: the cell viability is 98.9%.

Take `Oc1ccc(CC2NCCc3cc(O)c(O)cc32)cc1` (stereo not given) [Higenamine hydrochloride]: the cell viability was 89.7%.

In the case of `CC(C)(C)[N+]([O-])=Cc1ccc(S(=O)(=O)O)cc1S(=O)(=O)O` [NXY-059 (Disufenton sodium)], the cell viability worked out at 108%.

`CN1CCC(=C2c3ccccc3CCc3sccc32)CC1` [Pizotifen malate]: the cell viability is 90.1%.
